This note sets out measurements from ChEMBL document CHEMBL2218924, “A broad activity screen in support of a chemogenomic map for kinase signalling research and drug discovery” (Biochem J, 2013).

Experiment [1] has as its target Tyrosine-protein kinase SYK (Homo sapiens) (UniProt P43405). The settings on record: at 10 µM.
Experiment [2] concerns the target T1, Mitogen-activated protein kinase kinase kinase 7 (Homo sapiens) (UniProt O43318).
T1 sequence (whole entry): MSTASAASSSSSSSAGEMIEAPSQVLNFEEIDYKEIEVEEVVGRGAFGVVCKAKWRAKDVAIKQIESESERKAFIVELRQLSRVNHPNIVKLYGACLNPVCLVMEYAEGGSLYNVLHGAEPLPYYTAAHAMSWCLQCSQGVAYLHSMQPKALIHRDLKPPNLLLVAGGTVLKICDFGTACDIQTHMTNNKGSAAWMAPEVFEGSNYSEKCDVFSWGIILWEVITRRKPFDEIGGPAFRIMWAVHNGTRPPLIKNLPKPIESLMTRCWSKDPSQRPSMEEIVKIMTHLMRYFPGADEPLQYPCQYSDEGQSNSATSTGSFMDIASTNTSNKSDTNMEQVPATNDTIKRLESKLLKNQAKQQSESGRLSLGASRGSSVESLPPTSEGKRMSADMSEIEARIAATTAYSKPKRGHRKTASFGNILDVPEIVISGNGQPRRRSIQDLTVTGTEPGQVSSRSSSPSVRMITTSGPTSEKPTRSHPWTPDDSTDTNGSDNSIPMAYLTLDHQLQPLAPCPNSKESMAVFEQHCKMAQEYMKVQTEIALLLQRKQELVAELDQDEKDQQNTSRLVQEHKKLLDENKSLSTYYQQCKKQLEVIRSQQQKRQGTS
The settings on record: at 1 µM.

Experiment [3] addresses T1, Mitogen-activated protein kinase kinase kinase 7 (Homo sapiens). The following applies: at 10 µM.
The target of experiment [4] is T2, Serine/threonine-protein kinase TAO1 (Homo sapiens) (UniProt Q7L7X3).
T2 sequence (whole entry): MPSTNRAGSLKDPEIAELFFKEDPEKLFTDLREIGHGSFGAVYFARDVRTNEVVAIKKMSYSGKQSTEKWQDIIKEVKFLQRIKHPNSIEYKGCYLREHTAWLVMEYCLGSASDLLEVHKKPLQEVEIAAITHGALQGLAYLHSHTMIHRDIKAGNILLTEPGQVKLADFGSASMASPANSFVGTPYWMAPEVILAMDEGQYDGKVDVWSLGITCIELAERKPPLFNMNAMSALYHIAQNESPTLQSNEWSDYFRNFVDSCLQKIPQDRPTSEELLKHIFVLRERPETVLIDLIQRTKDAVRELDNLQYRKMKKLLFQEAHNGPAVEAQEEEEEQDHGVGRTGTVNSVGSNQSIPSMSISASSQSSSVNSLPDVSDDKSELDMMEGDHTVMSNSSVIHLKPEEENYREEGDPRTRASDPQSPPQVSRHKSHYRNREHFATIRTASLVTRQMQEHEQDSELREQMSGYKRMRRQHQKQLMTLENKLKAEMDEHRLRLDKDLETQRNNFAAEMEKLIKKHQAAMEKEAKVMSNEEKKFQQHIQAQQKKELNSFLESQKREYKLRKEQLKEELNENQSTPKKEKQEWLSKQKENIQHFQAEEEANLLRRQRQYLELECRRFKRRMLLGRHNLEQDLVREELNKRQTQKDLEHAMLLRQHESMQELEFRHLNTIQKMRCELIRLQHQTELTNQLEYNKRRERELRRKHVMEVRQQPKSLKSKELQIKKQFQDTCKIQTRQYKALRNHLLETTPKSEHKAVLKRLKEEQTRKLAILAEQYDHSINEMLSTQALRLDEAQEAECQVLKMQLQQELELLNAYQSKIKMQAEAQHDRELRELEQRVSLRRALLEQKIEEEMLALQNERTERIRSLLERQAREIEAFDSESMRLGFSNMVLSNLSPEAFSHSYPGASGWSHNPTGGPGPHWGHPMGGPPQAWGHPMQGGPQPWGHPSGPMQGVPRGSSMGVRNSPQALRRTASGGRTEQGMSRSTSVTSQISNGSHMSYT
The settings on record: at 1 µM.

Experiment [5] deals with T2, Serine/threonine-protein kinase TAO1 (Homo sapiens). The following applies: at 10 µM.
Experiment [6] has as its target T3, Serine/threonine-protein kinase TAO2 (Homo sapiens) (UniProt Q9UL54).
T3 sequence (whole entry): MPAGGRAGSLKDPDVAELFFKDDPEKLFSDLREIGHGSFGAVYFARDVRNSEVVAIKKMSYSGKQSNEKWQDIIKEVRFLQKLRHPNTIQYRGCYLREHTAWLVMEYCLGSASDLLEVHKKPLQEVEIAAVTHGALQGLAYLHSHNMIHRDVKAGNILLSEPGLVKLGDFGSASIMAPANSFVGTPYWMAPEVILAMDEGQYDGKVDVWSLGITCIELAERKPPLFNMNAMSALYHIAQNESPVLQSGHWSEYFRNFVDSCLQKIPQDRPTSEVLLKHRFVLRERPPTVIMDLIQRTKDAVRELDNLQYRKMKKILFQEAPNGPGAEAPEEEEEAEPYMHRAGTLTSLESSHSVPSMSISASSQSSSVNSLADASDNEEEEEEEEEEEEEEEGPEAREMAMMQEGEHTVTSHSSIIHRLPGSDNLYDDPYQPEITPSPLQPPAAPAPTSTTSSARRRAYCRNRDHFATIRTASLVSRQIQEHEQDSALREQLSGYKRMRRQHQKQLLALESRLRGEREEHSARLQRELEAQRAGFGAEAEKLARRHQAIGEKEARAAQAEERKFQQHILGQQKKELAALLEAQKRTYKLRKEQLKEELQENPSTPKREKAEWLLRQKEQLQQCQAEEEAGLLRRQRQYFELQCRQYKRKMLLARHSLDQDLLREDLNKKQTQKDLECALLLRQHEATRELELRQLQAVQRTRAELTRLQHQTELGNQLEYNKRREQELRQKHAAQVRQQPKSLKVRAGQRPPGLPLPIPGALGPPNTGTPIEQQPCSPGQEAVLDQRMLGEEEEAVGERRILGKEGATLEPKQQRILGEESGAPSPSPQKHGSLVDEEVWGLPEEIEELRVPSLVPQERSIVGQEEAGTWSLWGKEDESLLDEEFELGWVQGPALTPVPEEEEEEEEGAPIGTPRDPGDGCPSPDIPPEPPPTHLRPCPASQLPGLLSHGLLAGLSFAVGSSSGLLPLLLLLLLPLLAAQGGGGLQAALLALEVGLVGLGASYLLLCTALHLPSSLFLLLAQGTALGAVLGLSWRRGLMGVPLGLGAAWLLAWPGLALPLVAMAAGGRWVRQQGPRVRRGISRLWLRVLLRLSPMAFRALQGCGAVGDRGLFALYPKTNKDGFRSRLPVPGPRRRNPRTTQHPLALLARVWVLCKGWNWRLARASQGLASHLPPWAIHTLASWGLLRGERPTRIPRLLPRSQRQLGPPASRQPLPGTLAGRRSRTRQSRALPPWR
The settings on record: at 1 µM.

Experiment [7] addresses T3, Serine/threonine-protein kinase TAO2 (Homo sapiens). The following applies: at 10 µM.
Experiment [8] addresses T4, Serine/threonine-protein kinase TAO3 (Homo sapiens) (UniProt Q9H2K8).
T4 sequence (whole entry): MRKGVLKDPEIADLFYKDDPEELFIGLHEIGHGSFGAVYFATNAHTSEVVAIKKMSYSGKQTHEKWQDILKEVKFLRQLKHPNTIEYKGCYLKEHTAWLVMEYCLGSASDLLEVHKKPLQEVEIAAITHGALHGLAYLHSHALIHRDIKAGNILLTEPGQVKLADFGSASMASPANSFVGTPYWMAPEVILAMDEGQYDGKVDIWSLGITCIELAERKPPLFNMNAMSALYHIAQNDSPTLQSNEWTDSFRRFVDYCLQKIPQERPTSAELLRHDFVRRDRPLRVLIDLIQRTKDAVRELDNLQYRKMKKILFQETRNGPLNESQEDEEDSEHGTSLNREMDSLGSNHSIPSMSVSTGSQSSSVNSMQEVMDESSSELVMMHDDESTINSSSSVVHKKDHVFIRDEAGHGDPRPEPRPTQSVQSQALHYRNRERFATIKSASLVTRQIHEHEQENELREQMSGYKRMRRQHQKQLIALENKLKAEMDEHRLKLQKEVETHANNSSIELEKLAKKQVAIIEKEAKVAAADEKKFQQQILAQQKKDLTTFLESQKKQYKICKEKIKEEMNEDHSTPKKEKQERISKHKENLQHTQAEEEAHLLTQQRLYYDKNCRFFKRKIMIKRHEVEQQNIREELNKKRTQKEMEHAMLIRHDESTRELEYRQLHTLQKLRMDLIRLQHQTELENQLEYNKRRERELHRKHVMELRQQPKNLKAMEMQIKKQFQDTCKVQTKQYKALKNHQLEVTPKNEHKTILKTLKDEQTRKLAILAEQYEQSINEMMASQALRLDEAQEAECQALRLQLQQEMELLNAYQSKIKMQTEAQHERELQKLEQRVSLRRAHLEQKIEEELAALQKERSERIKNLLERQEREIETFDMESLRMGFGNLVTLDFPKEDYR
The settings on record: at 1 µM.

Experiment [9] addresses T4, Serine/threonine-protein kinase TAO3 (Homo sapiens). The following applies: at 10 µM.

With `CCCC(=O)Oc1ccc2[nH]c(C(=O)c3cc4ccccc4[nH]3)cc2c1`, the residual activity in [1] was 101%; in experiment [2], 83%; in experiment [3], 87%; in experiment [4], 91%; in experiment [5] it was 81%; in experiment [6] it was 104%. In addition, the residual activity came to 83% in experiment [7], 89% in experiment [8] and 86% in [9].
